Data taken from PubChem BioAssay (NCATS).
Inconclusive results are not listed. Values without a mark were called inactive. The source made the active and inactive calls. The call rests on the fitted dose curve; in most records, active means well fitted cell-killing curve with a large enough effect; inconclusive means small, poorly fitted or top-dose-only effect, or effect the other way; inactive means no such curve, though single readings can be large or run the other way.

experiment: Viability qHTS for spleen associated tyrosine kinase inhibitor (SYKi) drug resistant MV4-11 cells (AID 1963824); settings: SYKi-resistant MV4-11 viability, CellTiter-Glo, 72 h; series mostly up to 45 µM; viability, % of control: at the top concentration; further: nearly all actives have a fitted effect of over 35% in size
Method in brief: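 SYK-inhibitor-resistant MV4-11 AML cells were seeded at 500 per well onto compound and cultured 72 hours (37 °C, 5% CO2). CellTiter-Glo was then added, and after 10 min at room temperature, luminescence gave viability.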
Potency means the concentration at half of the fitted maximal effect.

SMILES | viability, % of control | Potency
CC(=O)C12OC(C)(C)OC1CC1C3CCC4=CC(=O)C=CC4(C)C3(F)C(O)CC12C (stereo unspecified) | 96.7% | –
COc1c2c(c(C)c3c1C(=O)OC3)OC1(C)CC(O)C34OC(OC)(CCC3(C)C1C2)OC4(C)CO (stereo unspecified) | 77.6% [at 17.3 µM] | –
N#C/C(=C\c1ccc(O)c(O)c1)C(=O)NCCCc1ccccc1 | – | 8.2 µM (active)
CC(C)Oc1ccc(-c2nc(-c3cccc4c3CCC4NCCC(=O)O)no2)cc1C#N (stereo unspecified) | 75.8% | –
C1CCN2CC3C[C@@H](CN4CCCC[C@@H]34)[C@H]2C1 | 97.1% | –
Cc1oc2nc3c(c(NC(=O)CN4CCCC4=O)c2c1C)CCCC3 | 106% | –
Cc1c(Cl)cccc1S(=O)(=O)Nc1nc(NCCc2ccccc2)nc2c1CN(Cc1ccccc1)CC2 | – | 13 µM (active)
CCNC(=O)[C@@H]1CCCN1C(=O)[C@H](CCCN=C(N)N)NC(=O)[C@H](CC(C)C)NC(=O)[C@@H](C)NC(=O)[C@H](Cc1ccc(O)cc1)NC(=O)[C@H](CO)NC(=O)[C@H](Cc1c[nH]c2ccccc12)NC(=O)[C@H](Cc1cnc[nH]1)NC(=O)[C@@H]1CCC(=O)N1 | 88.7% [at 17.3 µM] | –
COc1ccc(CCC(=O)c2c(O)cc(O[C@@H]3O[C@H](CO)[C@@H](O)[C@H](O)[C@H]3O[C@@H]3O[C@@H](C)[C@H](O)[C@@H](O)[C@H]3O)cc2O)cc1O | 94.9% | –
COC(=O)c1cc(CN2CCN(C(=N)N)CC2)cc(C(=O)N2CCN(C(=O)c3ccc(C(=N)N)cc3)CC2)c1 | 106% | –
CC1CCCC[C@H]2C(=O)C=C[C@H](O)[C@@H]2CC(=O)O1 (stereo partly specified) | – | 0.731 µM (active)
C/C(=C\CCC(C)(O)c1ccc(C)cc1)C(=O)O (stereo unspecified) | 89.1% | –
O=C(O[C@H]1[C@@H]2C[C@@H]3OC[C@](O)([C@@H]1Cl)[C@H]2C(O[C@@H]1O[C@H](CO)[C@@H](O)[C@H](O)[C@H]1O)O3)c1ccc(O)c(O)c1 (stereo partly specified) | 115% [at 17.3 µM] | –
COc1cc(C(O)C(CO)Oc2ccc(CCCO[C@@H]3O[C@@H](C)[C@H](O)[C@@H](O)[C@H]3O)cc2OC)ccc1O (stereo partly specified) | 82.7% [at 17.3 µM] | –
C=C1CC23CC1CCC2C12OC(=O)C(C)(C(O)C(O)C1O)C2C3C(=O)O (stereo unspecified) | 80.7% | –
COc1ccc(CN2C(=O)C(=O)c3cc(S(=O)(=O)N4CCC[C@H]4COc4cccnc4)ccc32)cc1 | 108% | –

SMILES | viability, % of control | Potency
CC(=O)c1ccc2c(c1)[C@H](NC(=O)c1ccc(F)c(Cl)c1)[C@H](O)C(C)(C)O2 | 88.3% | –
C[C@H](O)[C@H](O)[C@H]1CNc2nc(N)[nH]c(=O)c2N1 | 93.9% | –
COc1ccc2c(c1)[C@@H]1C[C@]1(C(=O)N1[C@@H]3CC[C@H]1CN(C)C3)Cn1c-2c(C2CCCCC2)c2ccc(C(=O)NS(=O)(=O)N(C)C)cc21 | – | 7.31 µM (active)
CC(C)(C)c1ccc(C(=O)Nc2cn3cc(-n4ccnc4)ccc3n2)cc1 | – | 5.17 µM (active)
CC(=O)c1c(C)cccc1O[C@@H]1O[C@H](CO)[C@@H](O)[C@H](O)[C@H]1O | 95.6% | –
CC1(C)CC2C3=CCC4C5(C)CCC(OC6OC(CO)C(O)C(OC7OC(CO)C(O)C(OC8OC(CO)C(O)C(OC9OC(COC%10OC(CO)C(O)C(O)C%10O)C(O)C(O)C9O)C8O)C7O)C6O)C(C)(C)C5CCC4(C)C3(C)CCC2(C(=O)O)CC1O (stereo unspecified) | 99.5% [at 9.25 µM] | –
CCCCC/C=C\C/C=C\CCCCCCCC(=O)NC(C)c1ccccc1 (stereo unspecified) | – | 7.5 µM (active)
COC(=O)C12CCC(C)C(C)C1C1=CCC3C4(C)CCC(OC(C)=O)C(C)(C)C4CCC3(C)C1(C)CC2 (stereo unspecified) | 81.7% [at 17.3 µM] | –
C=CC1(C)CC(OC(=O)/C(C)=C\COC(C)=O)C(C(=C)C(=O)O)C(O)C1C(=C)CO (stereo unspecified) | 86.1% [at 17.3 µM] | –
COc1cc(/C=C/C(=O)O[C@@H]2C[C@@](O)(C(=O)O)C[C@@H](O)[C@@H]2O)ccc1O | 83.2% | –
CN1CCc2cccc3c2[C@H]1Cc1ccc(O)c(O)c1-3 | – | 3.76 µM (active)
C/C1=C\C[C@H](O[C@@H]2O[C@H](CO)[C@@H](O)[C@H](O)[C@H]2O)/C(C)=C/[C@H]2OC(=O)[C@H](C)[C@@H]2CC1 | 115% [at 17.3 µM] | –
CCCCc1nc(C)c(CC(=S)N(C)C)c(=O)n1Cc1ccc(-c2ccccc2-c2nn[nH]n2)cc1 | 81.2% | –
C/C=C(\C)[C@@H]1C(C)=C[C@@H]2[C@H]([C@@H]1/C=C/C=C/C(=O)O)[C@@H](C)CC[C@@H]2O | – | 3.6 µM (active)
CC1(C)CC[C@]2(C(=O)O[C@@H]3O[C@H](CO)[C@@H](O)[C@H](O)[C@H]3O)CC[C@]3(C)C(=CCC4[C@@]5(C)CC[C@H](O[C@@H]6O[C@H](C(=O)O)[C@@H](O[C@@H]7O[C@H](CO)[C@@H](O)[C@H](O)[C@H]7O)[C@H](O)[C@H]6O)C(C)(C)C5CC[C@]43C)C2C1 (stereo partly specified) | 88% [at 9.25 µM] | –
